Measured values: PubChem BioAssay (EPA / NIEHS)
Active and inactive are the calls of the source. The calls were made as follows: active = hit-call score of the fitted dose curve at least 0.9, where 1 is the maximum; inactive = score below 0.9.

Assay: ATG_M_61_CIS: Attagene CIS-FACTORIAL HepG2 Assay for M61 Transcription Factor (Internal Marker) (AID 2282937)
Conditions: HepG2 Attagene CIS-FACTORIAL M61 internal marker reporter; actives raise or lower the signal
In short: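 Human liver HepG2, transient MRTU transfection (cis promoter elements), 24 h compound. Total RNA → oligo(dT) RT → PCR → FAM label → HpaI → CE. Internal background marker; bidirectional fitting, DMSO = baseline.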

Question: Which outcome does the source give for `CCCSP(=S)(OCC)Oc1ccc(Cl)cc1Cl` (stereo not drawn) here?
Answer: inactive

Question: Which outcome does the source give for `CCC[CH2][Sn]([CH2]CCC)([CH2]CCC)[CH2]CCC` here?
Answer: inactive

Question: With `Cc1cc(Cl)ccc1O` as the compound, how does the outcome read?
Answer: inactive

Question: For `O=[N+]([O-])c1cccc2ccccc12`, which outcome is on record?
Answer: inactive

Question: For `ClCCCCl`, which outcome is on record?
Answer: inactive

Question: With `CNC(=O)CSP(=O)(OC)OC` as the compound, how does the outcome read?
Answer: inactive

Question: With `N#Cc1ccccc1N` as the compound, how does the outcome read?
Answer: inactive

Question: Which outcome does the source give for `Cc1ccc2nc3sc(=O)sc3nc2c1` here?
Answer: inactive

Question: For `O=C(O)c1cc(I)cc(I)c1I`, which outcome is on record?
Answer: inactive

Question: With `O=C(NC(=O)c1c(F)cccc1F)Nc1cc(Cl)c(F)c(Cl)c1F` as the compound, how does the outcome read?
Answer: inactive

Question: With `CCN(CCO)CCO` as the compound, how does the outcome read?
Answer: inactive

Question: Which outcome does the source give for `C1CN2CCN1CC2` here?
Answer: inactive

Question: For `C=C(C)[C@@H]1CC=C(C=O)CC1`, which outcome is on record?
Answer: inactive

Question: Which outcome does the source give for `CC1(C)[C@H](/C=C2\CCSC2=O)[C@@H]1C(=O)OCc1coc(Cc2ccccc2)c1` here?
Answer: inactive

Question: For `O=c1nc(O)n(Cl)c(=O)n1Cl`, which outcome is on record?
Answer: inactive

Question: Which outcome does the source give for `[F][Sn]([c]1ccccc1)([c]1ccccc1)[c]1ccccc1` here?
Answer: inactive

Question: Which outcome does the source give for `O=C1C[C@@H]2OCC=C3CN4CC[C@]56c7ccccc7N1[C@H]5[C@H]2[C@H]3C[C@H]46` here?
Answer: inactive

Question: Which outcome does the source give for `C=CC(=O)NC(C)(C)CC(C)=O` here?
Answer: inactive

Question: With `OCCCCO` as the compound, how does the outcome read?
Answer: inactive

Question: With `N#CS` as the compound, how does the outcome read?
Answer: inactive

Question: With `OC(c1ccc(Cl)cc1)(c1ccc(Cl)cc1)c1cccnc1` as the compound, how does the outcome read?
Answer: inactive

Question: With `O=[N+]([O-])c1ccccc1O` as the compound, how does the outcome read?
Answer: inactive

Question: Which outcome does the source give for `CCOc1cc(C=O)ccc1O` here?
Answer: inactive

Question: With `C=CCOC(F)(C(F)(F)F)C(F)(F)F` as the compound, how does the outcome read?
Answer: inactive

Question: For `Cc1cc(Cl)ccc1OC(C)C(=O)O` (stereo not drawn), which outcome is on record?
Answer: inactive

Question: For `Brc1ccc(Br)cc1`, which outcome is on record?
Answer: inactive

Question: For `CNC(=O)N(C)c1nc2ccccc2s1`, which outcome is on record?
Answer: inactive

Question: Which outcome does the source give for `O=[N+]([O-])c1cc([As](=O)(O)O)ccc1O` here?
Answer: inactive

Question: Which outcome does the source give for `Cc1c([N+](=O)[O-])c(C)c([N+](=O)[O-])c(C(C)(C)C)c1[N+](=O)[O-]` here?
Answer: inactive

Question: Which outcome does the source give for `CCCSP(=S)(OCC)Oc1ccc(SC)cc1` (stereo not drawn) here?
Answer: inactive

Question: For `C#C[C@]1(O)CC[C@H]2[C@@H]3CCC4=CC(=O)CC[C@]4(C)[C@H]3CC[C@@]21C`, which outcome is on record?
Answer: inactive

Question: With `O=NN1CCCCCCC1` as the compound, how does the outcome read?
Answer: inactive

Question: For `BrCCCCBr`, which outcome is on record?
Answer: inactive

Question: With `CC(C)CP(=S)(S)CC(C)C` as the compound, how does the outcome read?
Answer: inactive

Question: For `O=c1[nH]c(=O)n(Cl)c(=O)n1Cl`, which outcome is on record?
Answer: inactive

Question: With `CC(C)=CC1C(C(=O)OCc2cccc(Oc3ccccc3)c2)C1(C)C` (stereo not drawn) as the compound, how does the outcome read?
Answer: inactive

Question: With `CCOP(=S)(OCC)Oc1ccc(Cl)cc1Cl` as the compound, how does the outcome read?
Answer: inactive

Question: With `CCN(CC)C(=O)C(Cl)=C(C)OP(=O)(OC)OC` as the compound, how does the outcome read?
Answer: inactive

Question: For `CC(C)(C1CCC(O)CC1)C1CCC(O)CC1` (stereo not drawn), which outcome is on record?
Answer: inactive

Assay: ATG_EGR_CIS: Attagene CIS-FACTORIAL HepG2 Assay for human Early Growth Response 1 (EGR1) (AID 2282938)
Conditions: HepG2 Attagene CIS-FACTORIAL EGR reporter mRNA; actives raise or lower the signal
In short: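 Transient transfection of human HepG2 with multiple cis-regulated reporter units, chemical exposure 24 h, total RNA isolated. Reverse transcription, PCR, fluorescent labelling and capillary electrophoresis quantify reporter transcripts; activity fitted bidirectionally against DMSO.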

Question: For `CCCSP(=S)(OCC)Oc1ccc(Cl)cc1Cl` (stereo not drawn), which outcome is on record?
Answer: inactive

Question: With `CCC[CH2][Sn]([CH2]CCC)([CH2]CCC)[CH2]CCC` as the compound, how does the AC50 read?
Answer: 5.14 µM (active)

Question: Which outcome does the source give for `Cc1cc(Cl)ccc1O` here?
Answer: inactive

Question: With `O=[N+]([O-])c1cccc2ccccc12` as the compound, how does the outcome read?
Answer: inactive

Question: For `ClCCCCl`, which outcome is on record?
Answer: inactive

Question: Which outcome does the source give for `CNC(=O)CSP(=O)(OC)OC` here?
Answer: inactive

Question: For `N#Cc1ccccc1N`, which outcome is on record?
Answer: inactive

Question: For `Cc1ccc2nc3sc(=O)sc3nc2c1`, which outcome is on record?
Answer: inactive

Question: Which outcome does the source give for `O=C(O)c1cc(I)cc(I)c1I` here?
Answer: inactive

Question: For `O=C(NC(=O)c1c(F)cccc1F)Nc1cc(Cl)c(F)c(Cl)c1F`, which outcome is on record?
Answer: inactive

Question: For `CCN(CCO)CCO`, which outcome is on record?
Answer: inactive

Question: Which outcome does the source give for `C1CN2CCN1CC2` here?
Answer: inactive

Question: With `C=C(C)[C@@H]1CC=C(C=O)CC1` as the compound, how does the outcome read?
Answer: inactive

Question: With `CC1(C)[C@H](/C=C2\CCSC2=O)[C@@H]1C(=O)OCc1coc(Cc2ccccc2)c1` as the compound, how does the AC50 read?
Answer: 19 µM (active)

Question: For `O=c1nc(O)n(Cl)c(=O)n1Cl`, which outcome is on record?
Answer: inactive

Question: For `[F][Sn]([c]1ccccc1)([c]1ccccc1)[c]1ccccc1`, which AC50 is on record?
Answer: 0.336 µM (active)

Question: For `O=C1C[C@@H]2OCC=C3CN4CC[C@]56c7ccccc7N1[C@H]5[C@H]2[C@H]3C[C@H]46`, which outcome is on record?
Answer: inactive

Question: For `C=CC(=O)NC(C)(C)CC(C)=O`, which outcome is on record?
Answer: inactive

Question: With `OCCCCO` as the compound, how does the outcome read?
Answer: inactive

Question: For `N#CS`, which outcome is on record?
Answer: inactive

Question: Which outcome does the source give for `OC(c1ccc(Cl)cc1)(c1ccc(Cl)cc1)c1cccnc1` here?
Answer: inactive

Question: For `O=[N+]([O-])c1ccccc1O`, which outcome is on record?
Answer: inactive

Question: Which outcome does the source give for `CCOc1cc(C=O)ccc1O` here?
Answer: inactive

Question: Which outcome does the source give for `C=CCOC(F)(C(F)(F)F)C(F)(F)F` here?
Answer: inactive

Question: For `Cc1cc(Cl)ccc1OC(C)C(=O)O` (stereo not drawn), which outcome is on record?
Answer: inactive

Question: For `Brc1ccc(Br)cc1`, which outcome is on record?
Answer: inactive

Question: For `CNC(=O)N(C)c1nc2ccccc2s1`, which outcome is on record?
Answer: inactive

Question: With `O=[N+]([O-])c1cc([As](=O)(O)O)ccc1O` as the compound, how does the outcome read?
Answer: inactive

Question: With `Cc1c([N+](=O)[O-])c(C)c([N+](=O)[O-])c(C(C)(C)C)c1[N+](=O)[O-]` as the compound, how does the outcome read?
Answer: inactive

Question: For `CCCSP(=S)(OCC)Oc1ccc(SC)cc1` (stereo not drawn), which outcome is on record?
Answer: inactive

Question: For `C#C[C@]1(O)CC[C@H]2[C@@H]3CCC4=CC(=O)CC[C@]4(C)[C@H]3CC[C@@]21C`, which outcome is on record?
Answer: inactive

Question: For `O=NN1CCCCCCC1`, which outcome is on record?
Answer: inactive

Question: With `BrCCCCBr` as the compound, how does the outcome read?
Answer: inactive

Question: Which outcome does the source give for `CC(C)CP(=S)(S)CC(C)C` here?
Answer: inactive

Question: For `O=c1[nH]c(=O)n(Cl)c(=O)n1Cl`, which outcome is on record?
Answer: inactive

Question: With `CC(C)=CC1C(C(=O)OCc2cccc(Oc3ccccc3)c2)C1(C)C` (stereo not drawn) as the compound, how does the outcome read?
Answer: inactive

Question: Which outcome does the source give for `CCOP(=S)(OCC)Oc1ccc(Cl)cc1Cl` here?
Answer: inactive

Question: With `CCN(CC)C(=O)C(Cl)=C(C)OP(=O)(OC)OC` as the compound, how does the outcome read?
Answer: inactive

Question: For `CC(C)(C1CCC(O)CC1)C1CCC(O)CC1` (stereo not drawn), which outcome is on record?
Answer: inactive
